Consider 8 compounds from PubChem BioAssay (NCI).

About 83,000 compounds went through this panel and 20% of them were active in at least one assay; those are over-represented in the sample as a whole.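 Single-concentration screen, 48 h exposure, 96-well plates. Endpoint: percent growth. Below 10 = active.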 A number with no mark means an inactive call. Activity calls are given as the source filed them.

Among the test systems are NCI-H23 lung; NCI-H226 lung; NCI-H322M lung; HOP-62 NSCLC; NCI-H460 lung; HOP-92 NSCLC; NCI-H522 lung; A549/ATCC NSCLC; 786-0 renal; COLO 205 colon; DU-145 prostate; K-562 leukemia; MALME-3M melanoma; MDA-MB-231 breast; RXF 393 renal; SF-268 CNS; SF-295 CNS; UACC-257 melanoma; M14 melanoma; SF-539 CNS.
Holding throughout (assay): NCI-60 one-dose screen, 48 h (100 = growth as untreated, 0 = no growth, -100 = all killed)
Conditions in all cases: 10 µM unless noted

In the case of `COc1cc(NCCCN=C(N)N)c2ncccc2c1`, the growth with NCI-H23 lung is 14.1%; in the assay with NCI-H226 lung, 86.2%; with NCI-H322M lung it was 74%; in the assay on HOP-62 NSCLC it was 73%; in the assay with NCI-H460 lung, 96.4%; in the assay on HOP-92 NSCLC, 56.7%. For the same compound, the growth with NCI-H522 lung is -10.2% (active); with A549/ATCC NSCLC it was 84.8%; in the assay on 786-0 renal it was 95.4%; in the assay with COLO 205 colon, 89.8%; in the assay with DU-145 prostate, 103%; with K-562 leukemia it was 93.7%. Besides, the growth in the assay with MALME-3M melanoma is 21.1%; in the assay with MDA-MB-231 breast, 64.8%; in the assay on RXF 393 renal, 102%; with SF-268 CNS, 25.2%; in the assay on SF-295 CNS it was 88.6%; in the assay with UACC-257 melanoma, 90.3%. For the same compound, in the assay with M14 melanoma, the growth was 100%.

As to `CCN(CC)CCOC(=O)C(OC(C)C)(c1ccccc1)c1ccccc1`, the growth in the assay on NCI-H23 lung was 99.1%; in the assay on NCI-H226 lung, 100%; in the assay with NCI-H322M lung, 99.6%; with HOP-62 NSCLC it was 94.8%; with NCI-H460 lung it was 100%; in the assay on HOP-92 NSCLC, 80.1%. The growth with NCI-H522 lung is 82.3%; in the assay with A549/ATCC NSCLC it was 96.9%; with 786-0 renal, 88.2%; in the assay on COLO 205 colon it was 98%; in the assay on DU-145 prostate, 98.8%; with K-562 leukemia it was 97.3%. Further, the growth in the assay with MALME-3M melanoma is 101%; in the assay on MDA-MB-231 breast, 99.3%; with RXF 393 renal, 98.5%; with SF-268 CNS, 93%; in the assay with SF-295 CNS, 109%; in the assay on SF-539 CNS, 111%. The growth in the assay with M14 melanoma is 110%.

As for `CC(C)CCC(=O)O[C@H]1CC[C@H]2[C@@H]3CCC4=CC(=O)CC[C@]4(C)[C@H]3CC[C@]12C`, the growth in the assay with NCI-H23 lung is 95.2%; with NCI-H226 lung, 97.5%; in the assay on NCI-H322M lung, 93.4%; with HOP-62 NSCLC, 102%; with NCI-H460 lung, 98.7%; in the assay on HOP-92 NSCLC, 112%. Moreover, the growth in the assay with NCI-H522 lung was 93.3%; with A549/ATCC NSCLC, 96%; with 786-0 renal it was 105%; in the assay on COLO 205 colon, 106%; in the assay with DU-145 prostate, 96.5%; with K-562 leukemia it was 98.2%. Moreover, the growth in the assay on MALME-3M melanoma was 84.2%; with MDA-MB-231 breast, 98.2%; in the assay on RXF 393 renal, 107%; with SF-268 CNS, 93.1%; in the assay with SF-295 CNS it was 102%; in the assay on SF-539 CNS it was 96%. Also, the growth with M14 melanoma was 98.9%.

As for `COC(=O)[C@H](C[C@H](Cc1ccccc1)NC(=O)c1csc([C@@H](C[C@H](C(C)C)N(C)C(=O)[C@@H](NC(=O)[C@H]2CCCCN2C)C(C)C)OC(C)=O)n1)NC(=O)OCc1ccccc1`, the growth is 30.2% [8.5 µM] in the assay on NCI-H23 lung; -42.6% [8.5 µM] (active) in the assay on NCI-H226 lung; 44.7% [8.5 µM] with NCI-H322M lung; 18.6% [8.5 µM] in the assay on HOP-62 NSCLC; 5.67% [8.5 µM] (active) with NCI-H460 lung; 28.2% [8.5 µM] in the assay with HOP-92 NSCLC. Also, the growth with NCI-H522 lung was -30.4% [8.5 µM] (active); with A549/ATCC NSCLC it was 18.8% [8.5 µM]; in the assay on 786-0 renal, 15.2% [8.5 µM]; in the assay with COLO 205 colon, -53.3% [8.5 µM] (active); with DU-145 prostate, -18.2% [8.5 µM] (active); in the assay on K-562 leukemia it was 5.76% [8.5 µM] (active). The growth in the assay on MALME-3M melanoma was -53.7% [8.5 µM] (active); in the assay on MDA-MB-231 breast it was 5.23% [8.5 µM] (active); in the assay on RXF 393 renal it was 20.4% [8.5 µM]; in the assay with SF-268 CNS it was 13.1% [8.5 µM]; in the assay on SF-295 CNS it was 8.4% [8.5 µM] (active); in the assay on SF-539 CNS, -21.7% [8.5 µM] (active). The growth in the assay on UACC-257 melanoma was 13.9% [8.5 µM]; with M14 melanoma it was -48.4% [8.5 µM] (active).

As for `c1ccc(COc2ccc3[nH]cc(CCN(Cc4ccccc4)Cc4ccccc4)c3c2)cc1`, the growth was 77.5% with NCI-H23 lung; 73.8% in the assay with NCI-H226 lung; 100% in the assay on NCI-H322M lung; 99.4% with HOP-62 NSCLC; 91.6% in the assay with NCI-H460 lung; 81.6% with HOP-92 NSCLC. In addition, the growth is 82.9% with NCI-H522 lung; 85.2% with A549/ATCC NSCLC; 91.9% with 786-0 renal; 101% in the assay with COLO 205 colon; 98.8% in the assay with DU-145 prostate; 71.1% with K-562 leukemia. The growth in the assay on MALME-3M melanoma was 91.3%; with MDA-MB-231 breast it was 83.3%; with RXF 393 renal, 91.2%; with SF-268 CNS, 92.4%; in the assay with SF-295 CNS, 91.4%; with SF-539 CNS, 97.1%. For the same compound, the growth with M14 melanoma was 98.6%.

`CCCC(=O)O[C@@H]1C[C@H]2C[C@@H](O[C@@H]3O[C@@H](C)[C@@H](O)[C@@H](O)[C@H]3OC)C[C@@H](C[C@@H](C)/C=C/C=C\C[C@@H]3O[C@@H](C[C@@H]3C)[C@@H](O)C[C@H]3C[C@@]1(O)C(=O)O3)O2`: the growth was 25.9% with NCI-H23 lung; 33.3% in the assay on NCI-H226 lung; 88.4% in the assay with NCI-H322M lung; 64.8% in the assay with HOP-62 NSCLC; 47.3% in the assay with NCI-H460 lung; 91.6% in the assay on HOP-92 NSCLC. For the same compound, the growth with NCI-H522 lung was 21%; in the assay on A549/ATCC NSCLC it was 46.4%; with 786-0 renal, 76.6%; with COLO 205 colon, 39.4%; in the assay with DU-145 prostate, 48.8%; in the assay with K-562 leukemia, 21.2%. Further, the growth with MALME-3M melanoma was 64.7%; with MDA-MB-231 breast it was 86.4%; in the assay on RXF 393 renal, 72.1%; in the assay with SF-268 CNS, 80.1%; in the assay with SF-295 CNS it was 7.39% (active); in the assay with SF-539 CNS, 67.6%. Besides, the results for the growth in the assay with UACC-257 melanoma and with M14 melanoma were 9.61% (active) and 69.8%, respectively.

In the case of `COc1ccc([As]=[As]c2ccc(OC)c(NCS(=O)(=O)O)c2)cc1NCS(=O)(=O)O` (stereo not given), the growth in the assay with NCI-H23 lung is 23.3%; in the assay with NCI-H226 lung, 61.9%; in the assay with NCI-H322M lung, 95.6%; in the assay with HOP-62 NSCLC, 39.7%; in the assay with NCI-H460 lung, 88.2%; in the assay with HOP-92 NSCLC it was -21.9% (active). In addition, the growth was -32.9% (active) with NCI-H522 lung; 69.4% with A549/ATCC NSCLC; -46.4% (active) in the assay with 786-0 renal; 2.8% (active) in the assay on COLO 205 colon; 43.1% in the assay on DU-145 prostate; -2.74% (active) in the assay with K-562 leukemia. Besides, the growth with MALME-3M melanoma was -44.6% (active); with MDA-MB-231 breast it was 4.41% (active); in the assay with RXF 393 renal it was -17.9% (active); in the assay on SF-268 CNS, 17.8%; in the assay with SF-295 CNS, 80%; with SF-539 CNS it was 2.54% (active). Also, the growth is 27.6% in the assay on UACC-257 melanoma and 19.2% with M14 melanoma.

Take `Nc1nnnc2nc[nH]c12`: the growth in the assay on NCI-H23 lung is 31%; in the assay with NCI-H226 lung it was -54.1% (active); with NCI-H322M lung, 28.1%; in the assay on HOP-62 NSCLC, -11.4% (active); in the assay with NCI-H460 lung, 20.6%; in the assay on HOP-92 NSCLC it was 1.91% (active). Also, the growth with NCI-H522 lung was 14.6%; in the assay with A549/ATCC NSCLC, 34.4%; with 786-0 renal, 0.102% (active); in the assay on COLO 205 colon it was 6.07% (active); in the assay with DU-145 prostate it was 3.72% (active); in the assay on K-562 leukemia it was 4.73% (active). Besides, the growth in the assay on MALME-3M melanoma was 34.8%; in the assay with MDA-MB-231 breast it was 14.5%; in the assay on RXF 393 renal it was 11.6%; in the assay on SF-268 CNS it was 28.6%; in the assay with SF-295 CNS it was 0.603% (active); in the assay on SF-539 CNS, 14.3%. Moreover, the growth in the assay on M14 melanoma was -35.4% (active).
